Cell viability remaining data for 66 targets are collected here from the supplement of paper PMC4188521.

Compound in the assay: CCc1cnn2c(NCc3ccc[n+]([O-])c3)cc(N3CCCC[C@H]3CCO)nc12 [dinaciclib]
As to the kind of experiment: cell viability remaining relative to DMSO control; higher = less cytotoxic (more viable cells). The conditions noted are these: 100 nM; 24 h. An outline of the steps: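 Remaining viability, expressed as a percentage of the DMSO control, compares luminescence in treated wells with that in DMSO-treated control wells. Solid tumour cell lines from commercial banks received 100 nM of the test compound for 24 hr, with final DMSO kept at ≤0.2%. Viability was read as ATP luminescence using CellTiter-Glo, and values are means from 2–6 plates run in triplicate wells.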

As for CORL105, the cell viability remaining was 49%.
With RD, the cell viability remaining was 41.1%.
Turning to NUGC4, the cell viability remaining was determined as 108%.
The same measure for HT29: 57.8%.
Turning to DLD1, the cell viability remaining is 46.8%.
Take HUTU80: the cell viability remaining came out at 27.1%.
Take H2122: the cell viability remaining stood at 48.2%.
The same measure for SH4: 64.5%.
For the target 2313287, the cell viability remaining worked out at 65.6%.
The same measure for AU565: 39.3%; for HS578T: 69.3%; for 22RV1: 50.2%.
The same measure for SW1783: 72.9%; for HCC827: 67.9%.
The same measure for A498: 68.3%.
For DBTRG05MG, the cell viability remaining worked out at 81.7%.
Consider SJSA1, for which the cell viability remaining was 66.7%.
The same measure for U2OS: 36.4%.
The same measure for H522: 80.6%.
The same measure for 769P: 57.5%; for 786O: 44.3%; for SKLMS1: 82.9%.
With HEC1B, the cell viability remaining was found to be 94.1%.
For OV7, the cell viability remaining worked out at 73.4%.
The same measure for SNU423: 36.7%; for HMCB: 37.5%; for LS513: 55.8%.
The same measure for A549: 55.3%.
For the target BXPC3, the cell viability remaining stood at 29.4%.
For SW1088, the cell viability remaining is 58%.
As for HCC1428, the cell viability remaining was 19.7%.
The same measure for OV90: 99.8%.
Regarding HS895T, the cell viability remaining came to 92.4%.
As for SKNDZ, the cell viability remaining amounted to 44.1%.
Regarding SW48, the cell viability remaining is 55.8%.
Regarding HCT15, the cell viability remaining was found to be 45.4%.
On to SHP77, for which the cell viability remaining is 50.2%.
Turning to SKMEL30, the cell viability remaining amounted to 62.5%.
The same measure for COLO800: 36.9%; for MDAMB436: 67.8%.
Regarding DAOY, the cell viability remaining is 23.4%.
The same measure for RKN: 55.6%; for SNU16: 52.2%; for OAW28: 63.1%.
CAL54: the cell viability remaining was found to be 78.9%.
Regarding COLO320DM, the cell viability remaining was determined as 17.1%.
As for SW837, the cell viability remaining amounted to 79.8%.
The same measure for KPL1: 50.2%; for WM115: 69.1%.
With MDAMB231, the cell viability remaining is 57.6%.
The same measure for TOV21G: 66.7%.
The same measure for CAL51: 43.8%; for SKMEL31: 66.9%.
As for DETROIT562, the cell viability remaining worked out at 34.6%.
For OVKATE, the cell viability remaining was found to be 105%.
The same measure for KATOIII: 87.5%; for HCC1954: 38%.
With DV90, the cell viability remaining stood at 56.2%.
In the case of MESSA, the cell viability remaining came to 33.4%.
The same measure for H441: 73.4%; for LS180: 85.7%.
The same measure for SW1573: 99%; for TOV112D: 16%.
The same measure for HEC108: 63%; for HT144: 48.6%; for SU8686: 48.9%.
